{
  "source": "PubChem BioAssay AID493185",
  "about": "(National Center for Advancing Translational Sciences (NCATS), 2011)",
  "note": "Calls of active or inactive are those of the source. Entries that show only a call come without a potency. Calls follow the shape of the dose curve; as a rule, active = well fitted activation curve with a large enough effect; inconclusive = small, poorly fitted or top-dose-only effect; inactive = no such curve, though single readings can be large or run the other way.",
  "data": [
    {"assay": "Counterscreen for Identifying a Potential Treatment of Ataxia-Telangiectasia: Hit Validation; also: potency is read from the fitted curve at half-maximal effect", "details": "cell-free AlphaLISA/AlphaScreen artifact counterscreen, PBS only, no cells; series mostly up to 76.9 µM", "in_short": "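Cell-free AlphaLISA counterscreen: compounds (up to 76.7 uM final) in PBS with detection mix of anti-pKAP1 and anti-KAP1 antibodies on donor/acceptor beads plus lysis buffer, incubated 6 hr at 25C before AlphaScreen read.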", "values": [
      {"molecule": "OC(COC(c1ccc(F)cc1)c1ccc(F)cc1)CN1CCCC1", "note": "(stereo not given)", "Potency": "inactive"},
      {"molecule": "CCOC(=O)c1cccc(N2C(=O)C3C4C=CC(CC4)C3C2=O)c1", "note": "(stereo not given)", "Potency": "inactive"},
      {"molecule": "COC(=O)CCc1c(C)c(C(=O)c2cc(OC)c(OC)c(OC)c2)c2ccccn12", "Potency": "inactive"},
      {"molecule": "COc1ccc(C2(C)CC(C)(C)Nc3ccccc32)cc1", "note": "(stereo not given)", "Potency": "inactive"},
      {"molecule": "CC(C)Nc1nc(Oc2ccc(=O)n(-c3ccccc3)n2)nc(N(C)C)n1", "Potency": "inactive"},
      {"molecule": "CC(C)CNS(=O)(=O)c1cc(C(=O)O)c(Cl)cc1Cl", "Potency": "inactive"},
      {"molecule": "CCS(=O)(=O)c1ccc(C(=O)Nc2ccccc2)c(Cl)c1Cl", "Potency": "inactive"},
      {"molecule": "COc1cc(/C=C2\\SC(=S)N(C(C(=O)O)c3ccccc3)C2=O)ccc1O", "note": "(stereo not given)", "Potency": "inactive"},
      {"molecule": "CC(=O)c1sc2nc(C)c3c(c2c1N)CCCC3", "Potency": "46.3 µM (active)"},
      {"molecule": "Cc1ccc(C2(C)NC(=O)N(CC(=O)Nc3ccccc3N3CCCC3)C2=O)cc1", "note": "(stereo not given)", "Potency": "inactive"},
      {"molecule": "CN(Cc1ccccc1)C(=O)c1cccc(N2C(=O)C3CC=CCC3C2=O)c1", "note": "(stereo not given)", "Potency": "inactive"},
      {"molecule": "Cc1ccc2c(c1)C(=O)CC(O)(C(F)(F)F)O2", "note": "(stereo not given)", "Potency": "inactive"},
      {"molecule": "CCOC(=O)Cc1csc(NC(=O)CSc2nnc(C(C)C)n2C)n1", "Potency": "inactive"},
      {"molecule": "CC(C)(CO)NC(=O)c1ccc2c(c1)C(=O)c1ccccc1-2", "Potency": "inactive"},
      {"molecule": "COc1ccc(C2/C=C\\CN(S(=O)(=O)c3ccc4ccccc4c3)CC(=O)N2Cc2ccc(F)cc2)cc1", "note": "(stereo not given)", "Potency": "inactive"},
      {"molecule": "Cc1cc(C)c2c(Cn3ccnc3)cc(=O)oc2c1", "Potency": "inactive"},
      {"molecule": "CCC12CN(C(=O)c3ccc([N+](=O)[O-])cc3)CC(CC)(CN(C(=O)c3ccc([N+](=O)[O-])cc3)C1)C2=O", "Potency": "inactive"},
      {"molecule": "CCCN1C2CCCC1CC(NC(=S)Nc1cccc(C)c1C)C2", "note": "(stereo not given)", "Potency": "inactive"},
      {"molecule": "Cc1nn(-c2ccccc2)c2nc(C(Cl)(Cl)Cl)[nH]c(=O)c12", "Potency": "inactive"},
      {"molecule": "O=C(N/N=C/c1ccncc1)c1ccc(COc2cccc3cccnc23)cc1", "Potency": "inactive"},
      {"molecule": "COc1ccc(N(C)S(=O)(=O)c2cccc(C(=O)OCC(=O)NCc3ccccc3OC)c2)cc1", "Potency": "inactive"},
      {"molecule": "COc1ccc(CCNC(=O)C2CCN(S(=O)(=O)c3ccc(OC)c(OC)c3)CC2)cc1OC", "Potency": "inactive"},
      {"molecule": "CC12CCC(C(=O)NNc3ccc([N+](=O)[O-])cc3)(OC1=O)C2(C)C", "note": "(stereo not given)", "Potency": "inactive"},
      {"molecule": "Cc1ccc2c(c1)C(c1ccccc1)N(C(=O)CC(C)C)CC(=O)N2", "note": "(stereo not given)", "Potency": "inactive"},
      {"molecule": "Cc1ccc(NC(=O)CSc2nnc([C@H](C)NC(=O)OC(C)(C)C)o2)c(C)c1", "Potency": "inactive"},
      {"molecule": "O=S(=O)(C/C(=C/CO)S(=O)(=O)c1ccccc1)c1ccccc1", "Potency": "inactive"},
      {"molecule": "COc1ccc2c(c1)cc(C(=O)N[C@H](C(=O)N1CCC(C(=O)O)CC1)C(C)C)n2C", "Potency": "inactive"},
      {"molecule": "CC(Oc1ccccc1)C(=O)Nc1cccc(NC(=O)c2ccco2)c1", "note": "(stereo not given)", "Potency": "inactive"},
      {"molecule": "O=C(Nc1ccc(N2CCCC2)cc1)c1ccc(Cl)cc1Cl", "Potency": "inactive"},
      {"molecule": "Nc1nc2ccccc2cc1-c1cccs1", "Potency": "inactive"},
      {"molecule": "Cc1oc2c(c(C)cc3oc(=O)c(CC(=O)NCC(=O)NCC(=O)O)c(C)c32)c1C", "Potency": "inactive"},
      {"molecule": "Cc1nc(SCC(=O)Nc2cc(C(N)=O)cc(C(N)=O)c2)c2c(C)c(C)sc2n1", "Potency": "51.9 µM (active)"},
      {"molecule": "COc1cc(/C=N/NC(=O)c2c(C)nc3ccc(Cl)cn23)cc(OC)c1OC", "Potency": "58.2 µM (active)"},
      {"molecule": "O=C1CN(C(=O)NCC(=O)N[C@H](C(=O)O)c2ccccc2)c2ccccc2N1", "Potency": "inactive"},
      {"molecule": "CCN1CCN(c2oc(COc3ccc(Cl)cc3)nc2C#N)CC1", "Potency": "inactive"},
      {"molecule": "NC(=O)c1cc2ccccc2o/c1=N/NC(=O)c1cccc(F)c1", "Potency": "inactive"},
      {"molecule": "COc1ccc(Nc2cc3n(c(=O)n2)CCc2cc(OC)c(OC)cc2-3)cc1", "Potency": "inactive"},
      {"molecule": "O=C1NC(=Nc2ccccc2)CS1", "Potency": "inactive"},
      {"molecule": "CC1(C)CC2(CCO1)OC(=O)CC2C(=O)Nc1c(Cl)cccc1Cl", "note": "(stereo not given)", "Potency": "inactive"},
      {"molecule": "S=c1[nH]nc(Cn2c(-c3ccccn3)nc3ccccc32)n1-c1ccc2c(c1)OCCO2", "Potency": "inactive"}
    ]}
  ]
}
